Measurements published in PubChem BioAssay (NCI).
This is part of a sample that, as a whole, favours compounds with a hit. Of some 79,000 tested, about 15% had one in any assay. No stated cut-off is given here; in the data, active means growth inhibition above about 70%; inactive means the rest.

Key:
[1] = NCI Yeast Anticancer Drug Screen. Data for the rad50 strain (AID 155);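 further: 0% = growth of vehicle-only cultures of the same strain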; conditions: S. cerevisiae rad50 strain growth inhibition; at 50.0 µM; hits give high values
Summary of the method: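 DNA repair mutant yeast, compound exposure, growth read-out; inhibition is taken relative to vehicle.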

[2] = NCI Yeast Anticancer Drug Screen. Data for the mec2-1 strain (AID 157); conditions: S. cerevisiae mec2-1 strain, at 50.0 µM, hits give high values
Summary of the method: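 Yeast mec2-1 mutant treated with compound. Readout: growth inhibition vs vehicle controls.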

[3] = NCI Yeast Anticancer Drug Screen. Data for the sgs1 mgt1 strain (AID 161);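 further: 0% = growth of cultures given vehicle only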; conditions: S. cerevisiae sgs1 mgt1 strain, at 50.0 µM, hits give high values
Summary of the method: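 Read-out: growth inhibition vs vehicle controls. Cells: mutant yeast strain deficient in DNA damage repair.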

[4] = NCI Yeast Anticancer Drug Screen. Data for the cln2 rad14 strain (AID 165);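 further: 0% = growth equal to vehicle treated cultures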; conditions: S. cerevisiae cln2 rad14 strain, at 50.0 µM, hits give high values
Summary of the method: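 cln2 rad14 yeast strain; compound exposure; growth inhibition read vs vehicle controls.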

[5] = NCI Yeast Anticancer Drug Screen. Data for the bub3 strain (AID 167); conditions: S. cerevisiae bub3 mutant strain, at 50.0 µM, hits give high values
Summary of the method: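 In this screen, a yeast mutant lacking normal mitotic checkpoint function is challenged with compound. Relative growth versus vehicle gives the inhibition value.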

[6] = NCI Yeast Anticancer Drug Screen. Data for the mlh1 rad18 strain (AID 175); conditions: S. cerevisiae mlh1 rad18 strain growth inhibition; at 50.0 µM; hits give high values
Summary of the method: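 Yeast w/ defined DNA-repair lesions; compound exposure; growth vs vehicle controls → % inhibition.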

Measured: growth inhibition

CC(C)(C)c1cc2c(=O)o[s+]3oc(=O)c(c1)c23
inactive: [1] 10.2% | [2] -8.75% | [3] 6.75% | [4] 1.35% | [5] 6.15% | [6] 14.8%

CC(Oc1ccc([N+](=O)[O-])cc1Cl)C(=O)Nc1ccc(S(=O)(=O)F)cc1 (stereo unspecified)
inactive: [1] -12.8% | [2] -14.4% | [3] -9.4% | [4] 4% | [5] 0.2% | [6] -12.6%

O=c1n(CC2CO2)c2ccccc2n1CC1CS1 (stereo unspecified)
inactive: [1] -7.4% | [2] -36% | [3] 7% | [4] -12.8% | [5] -41.4% | [6] 1.7%

Cc1cccc2c1[se]c1ccccc12
inactive: [1] -11.5% | [2] -3.85% | [3] -12% | [4] 4.45% | [5] 2.7% | [6] -17.1%

COc1cc(C2c3cc4c(cc3OC3(OC)COC(=O)C23)OCO4)cc(OC)c1OC(C)=O (stereo unspecified)
inactive: [1] -8.95% | [2] 0.45% | [3] -2.05% | [4] -6.9% | [5] -24.6% | [6] 8.1%

C1CN([PH+](N2CC2)N2CC2)CCO1.C1CN([PH+](N2CC2)N2CC2)CCO1.[Cl][Pt][Cl]
inactive: [1] 5.3% | [2] 26.6% | [3] 10% | [4] -8.85% | [5] -3.35% | [6] 22.7%

CC[C@@H](C)C(=O)O[C@H]1[C@H](O)[C@H]2[C@@H](CN3C[C@@H](C)CC[C@H]3[C@@]2(C)O)[C@@H]2C[C@]34O[C@@]5(O)[C@@H](OC(=O)[C@](C)(O)[C@@H](C)O)CC[C@@]3(C)[C@@H]5[C@@H](OC(C)=O)[C@@H](OC(C)=O)[C@H]4[C@@]21O
inactive: [1] 8.75% | [2] 6.25% | [3] -23.6% | [4] 12.6% | [5] 4.9% | [6] 25.5%

COc1cc(O)c([N+](=O)[O-])cc1[N+](=O)[O-]
inactive: [1] -6.4% | [2] 0.35% | [3] -2.9% | [4] 0% | [5] 18.9% | [6] 5.05%

CN(C)[C@@H]1C(=O)C(C(N)=O)=C(O)[C@@]2(O)C(=O)C3=C(O)c4c(O)ccc(Cl)c4[C@@](C)(O)[C@H]3C[C@@H]12
inactive: [1] -16.9% | [2] 1.1% | [3] 13.2% | [4] -6.6% | [5] -8.8% | [6] -4.1%

O=C1OC[C@@H]2Cc3c([nH]c4ccccc34)[C@@H](c3cc(O)c(O)c(O)c3)N12
inactive: [1] 12.1% | [2] -1.2% | [3] 20.8% | [4] 7.4% | [5] 10.7% | [6] -51.6%

CCCCC(C(=O)NN)P(=O)(OCC)OCC (stereo unspecified)
inactive: [1] -0.9% | [2] -5.2% | [3] 15.8% | [4] -14.7% | [5] -1.95% | [6] 0.95%

CN1C2CCC1CC(O)(c1ccc(Cl)cc1)C2 (stereo unspecified)
inactive: [1] 26.1% | [2] 16.4% | [3] 16.6% | [4] 16.1% | [5] 30.4% | [6] 28.1%

CCNC(=O)N1CC2CCC(C1)N2C
inactive: [1] -1.15% | [2] 7.85% | [3] 6.45% | [4] -39.1% | [5] -18.8% | [6] 8.45%

O=P(NCCCl)(NCCCl)Oc1ccccc1
inactive: [1] -19.5% | [2] -0.5% | [3] -18.8% | [4] -16.1% | [5] -7.25% | [6] -13.1%

NNN1CCN(N)CC1
inactive: [1] 11.1% | [2] -12.2% | [3] 6.35% | [4] -8.35% | [5] 17.1% | [6] 4.35%

COc1ccccc1CCN
inactive: [1] -23.6% | [2] -5.9% | [3] -14.1% | [4] -14.3% | [5] -21.2% | [6] -29.3%

O=C(O)C(Cl)C(=O)O
inactive: [1] -4.4% | [2] -7.8% | [3] 9% | [4] -26.4% | [5] -0.35% | [6] -13.9%

CC(=O)OC1CCC2(CO)C(CCC3C4CCC(=O)C4(C)CCC32)C1 (stereo unspecified)
inactive: [1] 14.1% | [2] -4.25% | [3] 0.3% | [4] 11.9% | [5] 5.3% | [6] 21.8%

Cc1ccc(OP(=O)(Oc2ccc(C)cc2)Oc2ccc(C)cc2)cc1.Cc1ccc(OP(=O)(Oc2ccc(C)cc2)Oc2ccc(C)cc2)cc1.[Cl][Cr]([Cl])[Cl]
inactive: [1] -1.05% | [2] -3.05% | [3] -2.1% | [4] -7% | [5] 0.9% | [6] 4.45%

ClCCN(CCCl)c1ncnc2c1ncn2Cc1ccccc1
inactive: [1] 2.9% | [2] 17.4% | [3] 15.6% | [4] -12.6% | [5] -1.95% | [6] -0.4%

COP1(=S)OCC2CCC[C@@H]2O1 (stereo partly specified)
inactive: [1] -19.5% | [2] -26.4% | [3] -33% | [4] 3.2% | [5] -21.9% | [6] -32.1%

CCC(N)CBr (stereo unspecified)
inactive: [1] -9.65% | [2] 1.7% | [3] -9.5% | [4] -16.9% | [5] 5.3% | [6] 8.9%

CC(=N/O)/C(C)=N\O
inactive: [1] 21% | [2] 14.8% | [3] 5.7% | [4] 13.4% | [5] -0.4% | [6] 40.3%

O=C(NCC(O)CO)c1ccc(N(CCCl)CCCl)c([N+](=O)[O-])c1[N+](=O)[O-] (stereo unspecified)
inactive: [1] 17.1% | [2] 4.7% | [3] 16.3% | [4] 8.1% | [5] 12.7% | [6] 17.1%

C[N+]1(C)C2CC(O)CC1C1OC12 (stereo unspecified)
inactive: [1] -4.35% | [2] 5.15% | [3] 1.45% | [4] 2.85% | [5] -3.75% | [6] 4.45%

CCC1(CCC(C)C)C(=O)NC(=NCCCC(N)C(=O)O)NC1=O (stereo unspecified)
inactive: [1] 11.1% | [2] -0.35% | [3] 7.6% | [4] 30.3% | [5] 3.25% | [6] 13.1%

CC(C)(O)[C@H]1[C@@H]2OC(=O)[C@H]1[C@]1(O)C[C@H]3OC34C(=O)O[C@H]2[C@@]41C (stereo partly specified) (tested in a mixture with another compound)
inactive: [1] 1.05% | [2] -12.8% | [3] 19.6% | [4] -9.25% | [5] -12.4% | [6] -65.3%

CCOP(=O)(NCc1ccccc1)c1ccc(N)cc1 (stereo unspecified)
inactive: [1] 6.05% | [2] -6.45% | [3] 7.65% | [4] 1.95% | [5] -0.5% | [6] 7.15%

O=C(O)C(O)(Cl)c1cccs1 (stereo unspecified)
inactive: [1] -0.5% | [2] -3.35% | [3] -4.8% | [4] -16.6% | [5] -7.15% | [6] 14.8%

O=C1Nc2ccccc2C12CNCS2 (stereo unspecified)
inactive: [1] 5.7% | [2] 4.55% | [3] -8.6% | [4] -23.4% | [5] -12.8% | [6] 8.2%

Cc1cc(CCl)cc(=O)[nH]1
inactive: [1] -9.75% | [2] -0.7% | [3] -7.55% | [4] -8.9% | [5] -20.6% | [6] 12.2%

CC(CN1NC12CCCC2)N1NC12CCCC2 (stereo unspecified)
inactive: [1] 0.95% | [2] -1.85% | [3] 29.2% | [4] 24.4% | [5] 15.6% | [6] -35.5%

CC(=O)C(C)(C)C
inactive: [1] 0% | [2] -1.45% | [3] 5.15% | [4] 3% | [5] 3.5% | [6] 24.1%

CN1CCc2cc3c(cc2[C@H]1[C@@H]1OC(=O)c2c1ccc1c2OCO1)OCO3
inactive: [1] -11.4% | [2] -38.5% | [3] -26% | [4] -0.25% | [5] -29.1% | [6] -41%

CCCCOP(=S)(OCCCC)Oc1ccc(Cl)cc1Cl
inactive: [1] -4.95% | [2] -41.4% | [3] -0.55% | [4] -0.25% | [5] 17.5% | [6] -1.95%

NCC(Cc1ccccc1)P(=O)(O)O (stereo unspecified)
inactive: [1] -23.8% | [2] -28.6% | [3] -26.4% | [4] -42.3% | [5] -28.1% | [6] -22.8%
